{"source": "the supplement of paper PMC8728848", "binders": {"B1": {"name": "Mincle (Bos taurus) (protein)", "chain": "MNSSTSPASQTERRCFSFQLFSWAIAGTSILLLSACFITRCVVTYSIFQLCDEKKFQPPGDSMELSCYNDGSGSVKNCCPLKWFHFQSSCYLFSPDTMSWRASLKNCSSMGAHLVVINTQEEQEFLYYTKPRKKEFYIGLTDQVTEGQWQWVDGTPFTKSLSFWDAGEPNNLVIVEDCATIRDSSNPRQNWNDVPCFFNMFRVCEMPERKI"}}, "experiment_in_all_cases": "glycan array binding signal (z-score within array); higher = stronger binding", "details_in_all_cases": "glycan notation: IUPAC condensed, linker removed", "key": {"Fuc(a1-2)Gal": {"molecular_target": "Fuc(a1-2)Gal", "procedure,_shortened": "(§1)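 Glycan array data were curated from 3228 arrays in the Consortium for Functional Glycomics database and kept only where the protein sequence was available. Glycan names were converted to IUPAC-condensed notation, and columns mapping to the same glycan were averaged. The binding signal is a within-array Z-score, averaged across arrays of the same protein sequence at different concentrations or buffers and across linkers. Negative Z-scores can be read as non-binding.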"}, "[1]": {"molecular_target": "Fuc(a1-2)Gal(b1-4)GlcNAc(b1-2)Man(a1-3)[Fuc(a1-2)Gal(b1-4)GlcNAc(b1-2)Man(a1-6)]Man(b1-4)GlcNAc(b1-4)GlcNAc", "procedure,_shortened": "as §1"}, "[2]": {"molecular_target": "Fuc(a1-2)Gal(b1-4)GlcNAc(b1-6)GalNAc", "procedure,_shortened": "as §1"}, "[3]": {"molecular_target": "Fuc(a1-2)Gal(b1-4)[Fuc(a1-3)]GlcNAc(b1-3)[Neu5Ac(a2-6)Gal(b1-4)GlcNAc(b1-6)]Gal(b1-4)Glc", "procedure,_shortened": "as §1"}, "Fuc(a1-2)[Gal(a1-3)]Gal": {"molecular_target": "Fuc(a1-2)[Gal(a1-3)]Gal", "procedure,_shortened": "as §1"}, "[4]": {"molecular_target": "Fuc(a1-2)[Gal(a1-3)]Gal(b1-4)GlcNAc(b1-2)Man(a1-3)[Fuc(a1-2)[Gal(a1-3)]Gal(b1-4)GlcNAc(b1-2)Man(a1-6)]Man(b1-4)GlcNAc(b1-4)[Fuc(a1-6)]GlcNAc", "procedure,_shortened": "as §1"}, "[5]": {"molecular_target": "Fuc(a1-2)[GalNAc(a1-3)]Gal(b1-3)GalNAc(b1-3)Gal(a1-4)Gal(b1-4)Glc", "procedure,_shortened": "as §1"}, "[6]": {"molecular_target": "Fuc(a1-2)[GalNAc(a1-3)]Gal(b1-3)GlcNAc(b1-2)Man(a1-3)[Fuc(a1-2)[GalNAc(a1-3)]Gal(b1-3)GlcNAc(b1-2)Man(a1-6)]Man(b1-4)GlcNAc(b1-4)[Fuc(a1-6)]GlcNAc", "procedure,_shortened": "as §1"}, "[7]": {"molecular_target": "Fuc(a1-2)[GalNAc(a1-3)]Gal(b1-4)GlcNAc(b1-2)Man(a1-3)[Fuc(a1-2)[GalNAc(a1-3)]Gal(b1-4)GlcNAc(b1-2)Man(a1-6)]Man(b1-4)GlcNAc(b1-4)GlcNAc", "procedure,_shortened": "as §1"}, "[8]": {"molecular_target": "Fuc(a1-3)[Gal(b1-4)]Glc6S", "procedure,_shortened": "as §1"}, "[9]": {"molecular_target": "Fuc(a1-3)[Gal3S(b1-4)]GlcNAc6S", "procedure,_shortened": "as §1"}, "[10]": {"molecular_target": "Gal(a1-3)Gal(b1-3)GlcNAc(b1-3)GalNAc", "procedure,_shortened": "as §1"}, "[11]": {"molecular_target": "Gal(a1-3)Gal(b1-3)[Fuc(a1-4)]GlcNAc(b1-2)Man(a1-3)[Gal(a1-3)Gal(b1-3)[Fuc(a1-4)]GlcNAc(b1-2)Man(a1-6)]Man(b1-4)GlcNAc(b1-4)GlcNAc", "procedure,_shortened": "as §1"}, "Gal(a1-3)Gal(b1-4)Glc": {"molecular_target": "Gal(a1-3)Gal(b1-4)Glc", "procedure,_shortened": "as §1"}, "[12]": {"molecular_target": "Gal(a1-3)Gal(b1-4)GlcNAc(b1-3)GalNAc", "procedure,_shortened": "as §1"}, "[13]": {"molecular_target": "Gal(a1-3)Gal(b1-4)[Fuc(a1-3)]GlcNAc", "procedure,_shortened": "as §1"}, "Gal(a1-4)Gal(b1-4)Glc": {"molecular_target": "Gal(a1-4)Gal(b1-4)Glc", "procedure,_shortened": "as §1"}, "[14]": {"molecular_target": "Gal(a1-4)Gal(b1-4)GlcNAc(b1-2)Man(a1-3)[Gal(a1-4)Gal(b1-4)GlcNAc(b1-2)Man(a1-6)]Man(b1-4)GlcNAc(b1-4)GlcNAc", "procedure,_shortened": "as §1"}, "[15]": {"molecular_target": "Gal(a1-4)Gal(b1-4)GlcNAc(b1-3)Gal(b1-4)Glc", "procedure,_shortened": "as §1"}, "Gal(b1-3)Gal(b1-4)GlcNAc": {"molecular_target": "Gal(b1-3)Gal(b1-4)GlcNAc", "procedure,_shortened": "as §1"}, "Gal(b1-3)GalNAc": {"molecular_target": "Gal(b1-3)GalNAc", "procedure,_shortened": "as §1"}, "[16]": {"molecular_target": "Gal(b1-3)GlcNAc(b1-3)Gal(b1-4)GlcNAc(b1-2)Man(a1-3)[Gal(b1-3)GlcNAc(b1-3)Gal(b1-4)GlcNAc(b1-2)Man(a1-6)]Man(b1-4)GlcNAc(b1-4)GlcNAc", "procedure,_shortened": "as §1"}, "Gal(b1-3)GlcNAc6S": {"molecular_target": "Gal(b1-3)GlcNAc6S", "procedure,_shortened": "as §1"}, "[17]": {"molecular_target": "Gal(b1-3)[Fuc(a1-4)]GlcNAc(b1-2)Man", "procedure,_shortened": "as §1"}, "Gal(b1-4)Glc6S": {"molecular_target": "Gal(b1-4)Glc6S", "procedure,_shortened": "as §1"}, "Gal(b1-4)GlcNAc": {"molecular_target": "Gal(b1-4)GlcNAc", "procedure,_shortened": "as §1"}, "[18]": {"molecular_target": "Gal(b1-4)GlcNAc(b1-2)[Gal(b1-4)GlcNAc(b1-6)]Man(a1-6)[Gal(b1-4)GlcNAc(b1-2)Man(a1-3)]Man(b1-4)GlcNAc(b1-4)GlcNAc", "procedure,_shortened": "as §1"}, "[19]": {"molecular_target": "Gal(b1-4)GlcNAc(b1-3)Gal(b1-4)GlcNAc(b1-2)Man(a1-3)[Gal(b1-4)GlcNAc(b1-3)Gal(b1-4)GlcNAc(b1-2)Man(a1-6)]Man(b1-4)GlcNAc(b1-4)[Fuc(a1-6)]GlcNAc", "procedure,_shortened": "as §1"}, "[20]": {"molecular_target": "Gal(b1-4)GlcNAc(b1-3)Gal(b1-4)GlcNAc(b1-3)Gal(b1-4)GlcNAc(b1-3)Gal(b1-4)GlcNAc(b1-3)Gal(b1-4)GlcNAc(b1-3)Gal(b1-4)GlcNAc(b1-2)Man(a1-3)[Gal(b1-4)GlcNAc(b1-3)Gal(b1-4)GlcNAc(b1-3)Gal(b1-4)GlcNAc(b1-3)Gal(b1-4)GlcNAc(b1-3)Gal(b1-4)GlcNAc(b1-3)Gal(b1-4)GlcNAc(b1-2)Man(a1-6)]Man(b1-4)GlcNAc(b1-4)GlcNAc", "procedure,_shortened": "as §1"}, "[21]": {"molecular_target": "Gal(b1-4)GlcNAc(b1-3)[Gal(b1-4)GlcNAc(b1-6)]Gal(b1-4)GlcNAc", "procedure,_shortened": "as §1"}, "[22]": {"molecular_target": "Gal3S(b1-3)[Fuc(a1-4)]GlcNAc", "procedure,_shortened": "as §1"}}, "note": "This excerpt belongs to a sample that is enriched for the strongest signals.", "data": [{"binder": "B1", "values": [{"measurement": "glycan array binding signal (z-score)", "setting": "Fuc(a1-2)Gal", "value": 3.49}, {"measurement": "glycan array binding signal (z-score)", "setting": "[1]", "value": 1.4}, {"measurement": "glycan array binding signal (z-score)", "setting": "[2]", "value": -0.168}, {"measurement": "glycan array binding signal (z-score)", "setting": "[3]", "value": -0.411}, {"measurement": "glycan array binding signal (z-score)", "setting": "Fuc(a1-2)[Gal(a1-3)]Gal", "value": -0.737}, {"measurement": "glycan array binding signal (z-score)", "setting": "[4]", "value": -0.601}, {"measurement": "glycan array binding signal (z-score)", "setting": "[5]", "value": -0.374}, {"measurement": "glycan array binding signal (z-score)", "setting": "[6]", "value": 0.364}, {"measurement": "glycan array binding signal (z-score)", "setting": "[7]", "value": 0.419}, {"measurement": "glycan array binding signal (z-score)", "setting": "[8]", "value": -0.342}, {"measurement": "glycan array binding signal (z-score)", "setting": "[9]", "value": -0.116}, {"measurement": "glycan array binding signal (z-score)", "setting": "[10]", "value": 0.019}, {"measurement": "glycan array binding signal (z-score)", "setting": "[11]", "value": 1.26}, {"measurement": "glycan array binding signal (z-score)", "setting": "Gal(a1-3)Gal(b1-4)Glc", "value": 0.058}, {"measurement": "glycan array binding signal (z-score)", "setting": "[12]", "value": -0.713}, {"measurement": "glycan array binding signal (z-score)", "setting": "[13]", "value": -0.559}, {"measurement": "glycan array binding signal (z-score)", "setting": "Gal(a1-4)Gal(b1-4)Glc", "value": -0.565}, {"measurement": "glycan array binding signal (z-score)", "setting": "[14]", "value": 0.919}, {"measurement": "glycan array binding signal (z-score)", "setting": "[15]", "value": -0.763}, {"measurement": "glycan array binding signal (z-score)", "setting": "Gal(b1-3)Gal(b1-4)GlcNAc", "value": -0.462}, {"measurement": "glycan array binding signal (z-score)", "setting": "Gal(b1-3)GalNAc", "value": -0.37}, {"measurement": "glycan array binding signal (z-score)", "setting": "[16]", "value": 0.271}, {"measurement": "glycan array binding signal (z-score)", "setting": "Gal(b1-3)GlcNAc6S", "value": -0.773}, {"measurement": "glycan array binding signal (z-score)", "setting": "[17]", "value": 1.34}, {"measurement": "glycan array binding signal (z-score)", "setting": "Gal(b1-4)Glc6S", "value": 0.6}, {"measurement": "glycan array binding signal (z-score)", "setting": "Gal(b1-4)GlcNAc", "value": -0.249}, {"measurement": "glycan array binding signal (z-score)", "setting": "[18]", "value": -0.55}, {"measurement": "glycan array binding signal (z-score)", "setting": "[19]", "value": 1.11}, {"measurement": "glycan array binding signal (z-score)", "setting": "[20]", "value": 0.667}, {"measurement": "glycan array binding signal (z-score)", "setting": "[21]", "value": -1.01}, {"measurement": "glycan array binding signal (z-score)", "setting": "[22]", "value": 3.35}]}]}
